PubChem BioAssay (Tox21)
Records with an inconclusive call do not appear. Values without a mark were called inactive. Calls follow the shape of the dose curve; as a rule, active = well fitted activation curve with a large enough effect in the repeat runs; inconclusive = weak or mixed curves; inactive = flat fitted curve, though single readings scatter.

test: A CellTox Green Cytotoxicity Assay to monitor cytotoxicity in HEK293 cells - 8 hour (AID 1224884); conditions: CellTox Green fluorescence; series mostly up to 76.8 µM; cytotoxicity increase: at the top concentration; also: nearly all actives have a fitted effect of over 35% in size
Source text: National Center for Advancing Translational Sciences [NCATS]
NIH Chemical Genomics Center [NCGC]
U.S. Environmental Protection Agency [EPA]
National Institutes of Environmental Health Sciences [NIEHS]
National Toxicology Program [NTP]
Cell-based models are critical for drug discovery. Determining the natural cytotoxic effects resulting from test compounds is an essential research activity. A CellTox Green Cytotoxicity Assay to monitor cytotoxicity in real time of continues cell culture during 40 hours of the compound treatment was used to screen Tox21 10K library compounds in Hek293 cells. CellTox Green Cytotoxicity Assay is a nonlytic, homogeneous, biofluorescent method to measure cytotoxicity in cell culture after experimental manipulation. The assay system uses a proprietary asymmetric cyanine dye that is excluded from viable cells but preferentially stains the dead cell's DNA. […] Viable cells produce no appreciable increases in fluorescence. Therefore, the fluorescence signal produced by the binding interaction with dead cell DNA is proportional to cytotoxicity.
The mixture of Hek293 cell suspension and reagents were dispensed at 600cells/6 ul/well in 1536-well tissue culture treated black solid bottom plates using a Multidrop dispenser. After the assay plates were incubated at a 37 C/5% CO2 incubator for 5 hours, 23 nL of compounds dissolved in DMSO, positive and negative controls was transferred to the assay plate by a pintool work station. The plates were incubated at 37 C for 40 hours. The fluorescence intensity were measured at 0h, 8h, 16h, 24h, 32h and 40h time points using ViewLux plate reader during compound treatment.
% is scaled to controls: 0 for no effect and ±100 for the full control effect.

For CC(CN)CC(C)(C)CCN (stereo not given), the “cytotoxicity increase” value was -5.68% [at 200 µM].

In order of falling “cytotoxicity increase” value:
1. O=C(O)Cc1cn(-c2ccccc2)nc1-c1ccc(Cl)cc1  13.8% [at 35.3 µM]
2. CC1=C(C(=O)O)N2C(=O)[C@@H](NC(=O)[C@H](N)c3ccc(O)cc3)[C@H]2SC1  8.71% [at 35.3 µM]
3. CN=C(NC#N)Nc1ccc(C2=NNC(=O)CC2C)cc1 (stereo not given)  3.58% [at 35.3 µM]
4. O=C(CCNNC(=O)c1ccncc1)NCc1ccccc1  3.25% [at 35.3 µM]
5. c1ccc2c(c1)ccc1c3ccccc3ccc21  2.99% [at 35.3 µM]
6. O=C1CC(c2ccc(Cl)cc2)CC(=O)N1  2.86% [at 35.3 µM]
7. O=C1c2cccc3c2[C@H](CCC3)CN1[C@@H]1CN2CCC1CC2  2.82% [at 35.3 µM]
8. COc1cc(C(=S)N2CCOCC2)cc(OC)c1OC  2.12% [at 35.3 µM]
9. O=C(CS(=O)Cc1ccco1)NC/C=C\COc1cc(CN2CCCCC2)ccn1 (stereo not given)  1.01% [at 35.3 µM]
10. Cc1[nH]cnc1-c1ccc(Cl)cc1  0.0924% [at 35.3 µM]
11. CC(=O)NCc1c(I)c(NC(C)=O)c(I)c(C(=O)O)c1I  -0.647% [at 35.3 µM]
12. COP(=O)(OC)OC(c1ccc(Cl)cc1)P(=O)(OC)OC (stereo not given)  -0.795% [at 35.3 µM]
13. NS(=O)(=O)c1ccc(NC(=O)CCC(=O)O)cc1  -0.878% [at 35.3 µM]
14. O=C(Nc1ccc(Cl)c(Cl)c1)C1CC1  -1.22% [at 35.3 µM]
15. CCCN1C[C@H](CSC)C[C@@H]2c3cccc4[nH]cc(c34)C[C@H]21  -1.5% [at 35.3 µM]
16. COC(=O)[C@@H]1[C@H]2C[C@H]3c4[nH]c5ccccc5c4CCN3C[C@@H]2CC[C@@H]1O  -2.87% [at 35.3 µM]
17. CC1(C)S[C@@H]2[C@H](N=CN3CCCCCC3)C(=O)N2[C@H]1C(=O)O  -3.49% [at 35.3 µM]
18. CNS(=O)(=O)CCc1ccc2[nH]cc(C3CCN(C)CC3)c2c1  -4.78% [at 35.3 µM]
19. O=C(OCC(O)CO)c1ccccc1Nc1ccnc2c(C(F)(F)F)cccc12 (stereo not given)  -7.66% [at 35.3 µM]
20. CC(N)C(=O)OC(C)(C)Cc1ccc(Cl)cc1 (stereo not given)  -8.75% [at 35.3 µM]
21. CCN(CC)CC(=O)Nc1c(C)cccc1C  -9.87% [at 35.3 µM]
22. CCOCCOC(=O)/C=C/c1ccc(OC)cc1  -16% [at 35.3 µM]

In order of falling “cytotoxicity increase” value:
1. CCc1ccc(C=O)cc1  20.7%
2. C=C(C)C(=O)OCc1ccccc1  17.2%
3. CC(C)(C)c1n[nH]c(=S)n(N)c1=O  13.1%
4. CC(C)(C)OC(=O)c1ccc(O)cc1  9.4%
5. C=C1CC/C=C(\C)CC[C@@H]2[C@@H]1CC2(C)C  3.37%
6. OCCN(CCO)c1cccc(Cl)c1  1.26%
7. CC(C)OC(=O)CCCCC(=O)OC(C)C  0.832%
8. O=C(O)c1cc(Cl)cc([N+](=O)[O-])c1Cl  -1.48%
9. O=C(/N=N/C(=O)OCc1ccccc1)OCc1ccccc1  -5.44%
10. Cc1ccc(S(=O)(=O)O)c(C)c1  -5.8%
11. O=P(O)(O)OP(=O)(O)O  -9.49%
12. Cc1ccccc1N=O  -10.5%
13. C[C@@H]1O[C@@H](O[C@@H]2[C@@H](O)[C@H](OCCc3ccc(O)c(O)c3)O[C@H](CO[C@@H]3O[C@H](CO)[C@@H](O)[C@H](O)[C@H]3O)[C@H]2OC(=O)/C=C/c2ccc(O)c(O)c2)[C@H](O)[C@H](O)[C@H]1O  -12%
14. ClCCCl  -12.8%
15. CCOC(=O)CC(=O)c1ccccc1  -15.1%
16. CC1COc2ccccc2N1 (stereo not given)  -17.6%

COC(=O)C1CC(=O)C(C(=O)OC)CC1=O (stereo not given) gave a cytotoxicity increase of 10.4% [at 6.97 µM].
